The record followed here is the supplement of paper PMC3414501.

Test [1] concerns S. cerevisiae SK1 pCDA2-eGFP (USY613), sporulating. Nature of the test: CDA2-GFP sporulation assay sensitivity score (z-score vs DMSO controls); higher = stronger inhibition of sporulation, active = hit call of the paper.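 Note: active if sensitivity score above 5.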
For test [2], the system named is S. cerevisiae BY4741 (wild-type), vegetative growth in YPD. Nature of the test: growth sensitivity score (doubling time z-score vs DMSO controls); higher = slower growth, strongly negative scores also mark growth inhibition (complete suppression), active = hit call of the paper. In a few lines:
(§1)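 Optical density of Saccharomyces cerevisiae cultures in microtiter plates was followed every 15 min for 24 hours after seeding at an OD600 of 0.065. Eight solvent-only wells were run per experiment. Growth sensitivity scores were found by subtracting the solvent-only mean from the compound mean and dividing by the solvent-only standard deviation.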

In test [3] the test system is S. cerevisiae AD1-9 (efflux-pump deficient), vegetative growth in YPD. Described as above. In a few lines:
as §1

SMILES strings stand for the structures. Where a name gives a salt, the structure may show the parent alone. Values without a mark were called inactive.

Regarding `COc1ccc(-c2oc3c(CC=C(C)C)c(O[C@@H]4O[C@H](CO)[C@@H](O)[C@H](O)[C@H]4O)cc(O)c3c(=O)c2O[C@@H]2O[C@@H](C)[C@H](O)[C@@H](O)[C@H]2O)cc1` [Icariin] (stock concentration (mM, diluted 1:100): 10), the “CDA2-GFP sporulation assay sensitivity score” value in test [1] was -1.61. Also, in test [2], the growth sensitivity score is -1.71.

Consider `CCc1c2c(nc3ccc(OC(=O)N4CCC(N5CCCCC5)CC4)cc13)-c1cc3c(c(=O)n1C2)COC(=O)[C@]3(O)CC` [Irinotecan hydrochloride] (stock concentration (mM, diluted 1:100): 8.7), for which the growth sensitivity score in test [3] is 2.14 (active); in test [2], -1.27.

`CC(C)(C)NC(=O)[C@H]1CC[C@H]2[C@@H]3CC[C@H]4NC(=O)C=C[C@]4(C)[C@H]3CC[C@]12C` [Finasteride] (stock concentration (mM, diluted 1:100): 10): in test [1], the “CDA2-GFP sporulation assay sensitivity score” value is 3.51. In addition, the growth sensitivity score was 20.2 (active) in test [3] and 1.37 in test [2].

Take `N[C@@H](C(=O)N[C@@H]1C(=O)N2C(C(=O)O)=C(Cl)CS[C@H]12)c1ccccc1` [Cefaclor] (stock concentration (mM, diluted 1:100): 10): the growth sensitivity score in test [3] is -1.29; in test [2], 0.84.

As to `O=[N+]([O-])c1cccc2cn[nH]c12` [7-Nitroindazole] (stock concentration (mM, diluted 1:100): 10), the “CDA2-GFP sporulation assay sensitivity score” value in test [1] is 2.93. In addition, the growth sensitivity score is -1.05 in test [3] and 0.06 in test [2].

With `NC(N)=NC(=O)c1nc(Cl)c(N)nc1N` (stock concentration (mM, diluted 1:100): 8.2), in test [1], the “CDA2-GFP sporulation assay sensitivity score” value was 6.05 (active). Moreover, the growth sensitivity score was 4.88 (active) in test [3] and 1.27 in test [2].
